109 compounds from ChEMBL document CHEMBL4513216, “Probing the Open Global Health Chemical Diversity Library for Multistage-Active Starting Points for Next-Generation Antimalarials” (ACS Infect Dis, 2020) can be followed below.

About 2,100 (3.2%) of roughly 65,000 compounds showed an effect of 50% or more. The median lay at about -52%. The sample holds strong results, similar compounds and a random draw of the others, so the mix is not that of the screen.

This experiment deals with Plasmodium falciparum. Description: Screen against P. falciparum Asexual Blood Stage (ABS), at 5uM. It is filed as functional, Dd2. Conditions: tested at 5 uM.
Take `c1cc(CN2Cc3nccn3CC(Cn3cncn3)C2)ccn1` (centres undefined): the INHIBITION is -4.38%.
As for `O=C(NCCO)NCC(c1ccccc1)N1CCc2sccc2C1` (centres undefined), the figure is -6.62%.
Consider `Cc1ccsc1CN(CCN(C)C)C(=O)c1ccc(C#N)nc1`, for which the INHIBITION is given as 46.5%.
To `Cc1ccc2c(c1)OCCCC2NCc1nccn1Cc1ccccc1` (centres undefined) belongs -13.4%; to `Cc1ccccc1C1(C(=O)NCCN2CCCCC2C)CCOCC1` (centres undefined), 28.2%; to `COc1ccccc1C(C)(C)NCc1ccco1`, 65.7%.
To `CCOc1nnc(CN2CCN(CCOC)CC2)s1` belongs -108%.
As for `NC(=O)C1CCN(c2nc3nccc(-c4cccnc4)c3c(=O)[nH]2)CC1`, the figure is -16.2%; as for `Cc1ccc(C2CCCN2CC(=O)N(CCC#N)c2ccccc2)cc1` (centres undefined), 62.4%; as for `CC(NCC(N)=O)c1c(F)cccc1Cl` (centres undefined), -21.3%.
Regarding `CC(C)NC(=O)C1(Cc2ccccc2-c2cccs2)CCNC1` (centres undefined), the INHIBITION was determined as 68.3%.
As for `Cc1ccc(Br)cc1NC(=O)NC1CCC2(C1)OCCO2` (centres undefined), the figure is -96.9%.
As for `Cc1cc(CN2CCCC2)cc(Oc2ccc3c(c2)CC(CN)O3)c1` (centres undefined), the figure is 28.4%.
As for `O=C(COCCOc1ccccc1)NC1CCN(c2ncccn2)CC1`, the figure is -7.73%.
Take `COc1ccccc1Oc1ncccc1CNC(=O)C1(C)CCCNC1` (centres undefined): the INHIBITION is -45.9%.
As for `CN(C)C[C@H]1OC[C@@H]2CCN(S(=O)(=O)c3ccc(F)cc3)C[C@@H]21`, the figure is 50.5%; as for `CN(CCn1cccn1)S(=O)(=O)c1ccc(C#N)cc1`, -48.4%; as for `CC(Cn1ccnc1)NC(=O)N1CCN(Cc2ccsc2)CC1` (centres undefined), 58.4%.
To `O=C(NC1CC1)c1nc(Cn2c(C(F)F)nc3ccccc32)no1` belongs -138%; to `Cc1ccc(N2C[C@H]3CCC[C@@H](CN(C)C)[C@H]3C2)nn1`, -54.9%.
On to `Cc1cc2ccccc2n1CCC(=O)N1CCC2(CC1)CNC(=O)C2`, for which the INHIBITION is on record as -33.5%.
To `Fc1ccc(Nc2ccc(C3CCN(Cc4ncc[nH]4)CC3)nc2)nc1` belongs 63.1%; to `O=C1COC2(CCN(c3ncccn3)CC2)CN1`, -86%; to `CCc1cnc(C)nc1NCCN1CCCCCC1`, 44.7%.
To `OC1(CN2CCCC2)COCCN(c2cc(C(F)(F)F)ccn2)C1` (centres undefined) belongs -53.6%.
Consider `CN1CCOC(CNCCOc2cccc(C#N)c2)C1` (centres undefined), for which the INHIBITION came out at -70.4%.
As for `NCC1Cc2cccc(-c3nccc(N4CCC(O)CC4)n3)c2O1` (centres undefined), the figure is 20.4%; as for `O=C(CCC(F)(F)F)N1CCCC(CO)(CC2CC2)C1` (centres undefined), -11.2%; as for `Cc1nc2c(c(NCCCN3CCOCC3)n1)CCN(C)C2`, -73.4%.
To `COc1cc(N2CCC3(CCN(Cc4csc(C)n4)C3=O)C2)ncn1` (centres undefined) belongs -8.45%; to `CC(C)n1nc(Cn2cccc2)c2c1CN(Cc1ccoc1)C2`, -92.6%.
To `COc1cccc(C(=O)N2CC[C@@H]3[C@H](CC2)N(C)CCS3(=O)=O)c1` belongs -72.7%; to `Cc1cc(C)c(N(CC(O)CNCc2ccco2)S(C)(=O)=O)c(C)c1` (centres undefined), 60.7%; to `O=C(c1cscn1)N1CCC[C@]2(C[C@H](OCC3CC3)CO2)C1`, -132%.
`CN(C)c1ccc(C(=O)N2CCC(c3cc4ncccc4[nH]3)CC2)cc1`: the INHIBITION was found to be 55.6%.
As for `Cc1cccc(CC(=O)N2CCOCC2c2c(C)n[nH]c2C)c1` (centres undefined), the figure is -75.3%.
As for `O=C(Cn1ccc2cc(Br)ccc21)NC[C@@H]1CCCN2CCCC[C@H]12`, the figure is -14%; as for `CC(C)NC(=O)Nc1ccc(CNCc2ccc(OC(F)F)cc2)cc1`, -97.1%; as for `CCC[C@H]1CN(S(=O)(=O)c2cc(C)ccc2F)C[C@@H]1N`, 52.5%.
`O=c1[nH][nH]c2cn(-c3ccc(Cl)cc3)c(=O)n12`: the INHIBITION is -27.8%.
Take `CC(Nc1ccc(C#N)cc1F)c1cccc(S(N)(=O)=O)c1` (centres undefined): the INHIBITION is given as -49.5%.
To `O=C(c1cccnc1SC/C=C/c1ccccc1)N1CC[C@H](O)C1` belongs -66.8%; to `Cc1nc(CN2CC[C@@H]3[C@@H](CCC(=O)N3CCc3c[nH]cn3)C2)co1`, -58.8%.
As for `Cc1cc(N2CCC(c3ncc[nH]3)CC2)nc(N)n1`, the figure is -25.6%; as for `CC1(c2ccccc2)CCCN(Cc2cncn2C2CC2)C1` (centres undefined), 67.2%; as for `Cc1cc(N2CCCN(c3ccnc(C)c3)CC2)ccn1`, -86.7%.
As to `Cc1cc(CN(C)C(=O)C(c2ccccc2F)N(C)C)ccn1` (centres undefined), the INHIBITION is listed as -25.2%.
As for `CCc1ccc(CN2Cc3nccn3CC(CN3CCOCC3)C2)o1` (centres undefined), the figure is -23.9%; as for `COC(=O)c1ccc(CNCc2cn(C)nc2C)cc1`, -133%.
Consider `CC(=O)N[C@@H]1CN(C2CCN(c3cccc(C)c3C)CC2)C[C@H]1C(C)C`, for which the INHIBITION turned out to be 57.7%.
Take `CNC(=O)C1=NOC2(CCN(Cc3nccs3)C2)C1` (centres undefined): the INHIBITION is reported as -90.7%.
As for `O=C(c1cccc(-n2cccn2)c1)N1CCCOC(Cn2cccn2)C1` (centres undefined), the figure is -33.9%.
As for `Cc1c[nH]nc1C1CCCN1Cc1ncc[nH]1` (centres undefined), the figure is 34.9%; as for `COc1ccc(-c2cc(CN)ccc2F)c(OC)c1OC`, 13.4%.
As for `CN(C)C[C@@H]1CCC[C@@H]2CN(c3ncccn3)C[C@@H]21`, the figure is 44.8%.
For `COc1ccc(F)cc1-c1ccccc1CC1(C(=O)O)CCOCC1`, the INHIBITION is on record as -130%.
As for `c1cnc(N2CCC3(CC2)CC(NCC2CC2)c2ccccc23)nc1` (centres undefined), the INHIBITION is reported as 54.2%.
To `Cc1cc(-c2cnc(NC3CC3)nc2-c2ccoc2C)on1` belongs -62%; to `Cn1ncc2c(NC3CCCN(C(=O)C4CC4)C3)nc(C(C)(C)C)nc21` (centres undefined), -74%; to `Cc1cnn(CCNCc2ccccc2OCc2ccncc2)c1`, 40.5%.
On to `COC1CCN(C(=O)CCn2cccn2)CC1`, for which the INHIBITION was determined as 53.1%.
Consider `COCC1CC2(CCN(C(=O)c3ccco3)CC2)CN1C(C)C` (centres undefined), for which the INHIBITION is reported as 24.5%.
As for `CNC(=O)CNC1CC2(CCN(c3ncccn3)CC2)c2ccccc21` (centres undefined), the INHIBITION was -84.5%.
As for `CCSC1=Nc2c(cnn2-c2ccc(Cl)cc2)C2=NCCCN12`, the figure is 67.3%.
To `CC(C)c1nn(C)c(N(C)C)c1CNCc1ccccc1CN(C)C` belongs 59.5%; to `CNC(=O)COc1ccccc1CNC1CCc2ncnn2C1` (centres undefined), -40.5%; to `NC(=O)CCNC(=O)NCC1(c2ccccc2Cl)CCC1`, -18.5%.
As for `CN(C)CCN(C)S(=O)(=O)Cc1ccc(Br)cc1`, the figure is 63.7%.
With `CN1CCc2nc(C3CCCCN3Cc3ccccc3Cl)ncc2C1` (centres undefined), the INHIBITION is listed as -32.4%.
As to `COCCN1CCC(c2nc3ccc(N4CCCC4)cn3n2)CC1`, the INHIBITION is on record as -45.6%.
As to `O=C(CC1CCCC1)N1C[C@@H]2CCN(c3cccnc3)C[C@@H]2C1`, the INHIBITION came out at -58.1%.
As for `Cc1noc(CN2C[C@@H]3CC[C@H]2CN(C2Cc4ccccc4C2)C3)n1`, the figure is 3.93%; as for `Cc1cc(C(=O)N2CCCC(N3CCCCCC3)C2)nn1C(C)(C)C` (centres undefined), 55.5%.
To `O=C(CCc1ccccc1F)NS(=O)(=O)c1ccc2c(c1)OCCO2` belongs -17.8%.
As for `CN(CC(=O)NCc1cccnc1N1CCCCC1)C(=O)c1cccs1`, the figure is -48.6%; as for `O=C(c1cscn1)N1CCO[C@H]2[C@@H](Oc3ccccn3)CC[C@@H]21`, -20.9%; as for `COc1ccccc1C(=O)N1Cc2cc(C)ccc2OCC1CN(C)C` (centres undefined), 60.8%.
As to `N#Cc1ccc(CN2CC3(CCCCN3c3cccnc3)CC2=O)cc1` (centres undefined), the INHIBITION was 7.75%.
Turning to `Cc1nc(CN2CCc3nc(N4CCCC4)nc(NC(C)C)c3C2)cs1`, the INHIBITION is recorded as 57.3%.
As for `CCn1nnc2c1C(COCCN(C)C)CN(Cc1ccco1)C2` (centres undefined), the INHIBITION is on record as -67.6%.
For the compound `Cc1cccc(N2CCN(C(=O)Nc3cnn(CC(N)=O)c3)CC2)c1`, the INHIBITION is -67.3%.
In the case of `COCCNC(=O)[C@H]1CN(c2nnc(C)s2)C[C@H]2OCC[C@@H]12`, the INHIBITION is given as -167%.
Take `CCCc1cncnc1N1CCC(NCc2ccncc2)CC1`: the INHIBITION is on record as 66.1%.
As for `CSCCCNC(=O)C(c1ccccc1C)N(C)C` (centres undefined), the figure is -35.8%.
To `O=C(c1ccco1)N1CC[C@@H]2O[C@@H](COCCN3CCCC3)CC[C@@H]21` belongs -86.1%; to `CN(C)CCN(Cc1ccc(C(F)(F)F)cc1)C(=O)c1cc[nH]n1`, 35.8%; to `Cc1cc(C[C@@H]2COC[C@H]2NCc2ccc(Cl)c(Cl)c2)on1`, -65.7%.
To `CCNc1nc2c(s1)C(=O)CN(C(=O)NCc1ccccc1)C2` belongs -146%.
For `Cc1cnc(CCNc2cccc(CC3CCCNC3)n2)s1` (centres undefined), the INHIBITION is 65.5%.
To `CC1N(c2cnn(C)c2)C(=O)COC12CCN(c1ncccn1)CC2` (centres undefined) belongs -127%; to `CCN1CCC2(C1)CN(S(=O)(=O)c1cn(C)cn1)C2`, -42.2%.
For `Cc1cc(C(=O)N2CCCC(O)(CN3CCCC3)C2)ccc1Cl` (centres undefined), the INHIBITION is -21.4%.
To `Cc1csc(NC(=O)CN2CCc3c(nc(C4CC4)n3C)C2)n1` belongs -122%; to `COCc1nn(C)c2c1CN(Cc1cnn(C)c1)CC2`, -6.19%; to `COc1c(CNCc2ccccc2Cn2cncn2)c(C)nn1C`, 3.03%.
Take `Cc1nn(C)c(C)c1C(=O)NC(C)CC(=O)c1cccs1` (centres undefined): the INHIBITION is listed as -35.4%.
To `O=C1CO[C@@H]2CN(S(=O)(=O)c3ccccc3F)C[C@H]2N1` belongs -30.8%.
As for `COc1ccc(F)cc1CN1CCCC(c2cc(C(N)=O)[nH]n2)C1` (centres undefined), the figure is -14.1%; as for `NC(=O)C1(Cc2ccccc2-c2cncnc2)CCCNC1` (centres undefined), -114%.
To `O=C(CCc1ccsc1)NCC1CCN(Cc2cccs2)CC1` belongs 59.5%; to `c1ccc(-c2noc(CCNC3CCOC4(CCOCC4)C3)n2)nc1` (centres undefined), -80.1%; to `CN1[C@@H]2CC[C@H]1CN(c1nc(-c3ccncc3)nc3c1cnn3C)CC2`, -86.6%.
Consider `O=C(c1ccc2[nH]ccc2c1)N1CCn2cc(CN3CCCC3)nc2C1`, for which the INHIBITION was -38.2%.
To `CC1(C)CNC(=O)CN(C(=O)COc2ccccc2)C1` belongs -24.2%; to `Cc1nn(C)c(N2CCOCC2)c1CNC1CCc2cc(F)ccc21` (centres undefined), 40.1%; to `Cc1ccsc1C(=O)NCc1ccnc(C2CCCOC2)n1` (centres undefined), -57.8%.
As for `CN1CCN(CCNC(=O)C(OC2CCCC2)c2ccccc2)CC1` (centres undefined), the figure is 39.2%; as for `Cc1cccc(C(=O)NC(CN2CCCC2=O)c2ccccc2)n1` (centres undefined), -161%; as for `COCCc1noc(CN2CCc3nn(C(C)C)c(=O)cc3C2)n1`, -60.6%.
